Data on 37 compounds can be found in PubChem BioAssay (NCATS).

Structures are written as SMILES. Inconclusive results are not listed. Calls of active or inactive are those of the source. Unless noted, the call rests on the fitted dose curve.

For the first experiment, the target named is Protein phosphatase 1D (Homo sapiens) (UniProt O15297). The experiment is described as follows: RapidFire Mass Spectrometry qHTS Assay for Modulators of WT P53-Induced Phosphatase 1 (WIP1) (AID 1347424; active means well fitted curve in the direction sought with a large enough effect; an effect the other way counts as inactive or inconclusive;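 further: plate controls were DMSO wells for no effect and GSK830371 inhibitor control at 10 µM for full effect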). The settings on record: WIP1 dephosphorylation of phosphopeptide, RapidFire MS; series mostly up to 63 µM; activity change, negative = inhibition: at the top concentration. In a few lines: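 RapidFire MS readout of dephosphorylated VEPPL-S-QETFS product, with 1 uM isotope-labelled peptide standard. Reaction: 10 nM WIP1, 2 uM phosphopeptide substrate, 5 min, room temperature, after 1 h compound preincubation; stopped with 0.5% formic acid.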
Chain of Protein phosphatase 1D (Homo sapiens) (O15297 whole entry, looked up): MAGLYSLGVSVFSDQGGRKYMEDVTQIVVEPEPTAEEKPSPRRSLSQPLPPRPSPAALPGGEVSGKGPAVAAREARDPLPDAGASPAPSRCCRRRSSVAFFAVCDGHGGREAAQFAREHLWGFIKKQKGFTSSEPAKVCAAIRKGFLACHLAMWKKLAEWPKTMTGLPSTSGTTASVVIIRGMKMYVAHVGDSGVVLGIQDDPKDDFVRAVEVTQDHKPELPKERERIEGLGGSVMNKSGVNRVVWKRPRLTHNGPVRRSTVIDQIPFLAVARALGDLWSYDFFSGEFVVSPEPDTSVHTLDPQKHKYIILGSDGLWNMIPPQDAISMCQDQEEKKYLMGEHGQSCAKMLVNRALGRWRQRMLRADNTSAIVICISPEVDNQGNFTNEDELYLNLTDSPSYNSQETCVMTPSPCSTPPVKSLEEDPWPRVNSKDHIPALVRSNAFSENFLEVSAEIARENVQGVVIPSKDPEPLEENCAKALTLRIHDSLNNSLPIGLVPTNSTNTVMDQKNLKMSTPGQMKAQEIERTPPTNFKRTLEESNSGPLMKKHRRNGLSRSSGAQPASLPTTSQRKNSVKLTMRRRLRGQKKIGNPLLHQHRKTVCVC
(In general: Quantitative high-throughput screening tests each substance at several concentrations.)
Turning to `CCN(C(C)=O)c1cccc(-c2ccnc3c(C#N)cnn23)c1`, the “activity change, negative = inhibition” value is -13.7% (inactive).
Same read-out and setting: the same measure for `CC1OC(C)OC(C)O1` (stereo unspecified): 4.73% (inactive); for `COc1ccc(C(=O)c2c(C)n(CCN3CCOCC3)c3ccccc23)cc1`: 53.6% (inactive).

A further experiment shares this target. The experiment is described as follows: Rhodamine-PBP qHTS Assay for Modulators of WT P53-Induced Phosphatase 1 (WIP1) (AID 1347425; active means well fitted curve in the direction sought with a large enough effect; an effect the other way counts as inactive or inconclusive; further: % of control where 0% means no effect). The settings on record: recombinant WIP1, Rhodamine-PBP phosphate fluorescence, real-time; series mostly up to 57.5 µM; activity change, negative = inhibition: at the top concentration. Summed up: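 WIP1 (5 nM final) was preincubated with compound for 1 hour at room temperature. It then dephosphorylated 10 uM VEPPL-pS-QETFS peptide in Tris-HCl pH 7.5 with 30 mM MgCl2. Released Pi was detected by 10 uM Rh-PBP fluorescence (ex 525/em 598 nm) read at 1-min intervals for 11 min, as delta f1 - f0.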
As to `CN1CCN(C(=O)O[C@H]2c3nccnc3C(=O)N2c2ccc(Cl)cn2)CC1`, the “activity change, negative = inhibition” value was -4.06% (inactive).
The same measure, in the same setting: the figure for `Cc1ccc2c(c1)C1CN(C)CCC1N2` (stereo unspecified) is 19.5% [at 23.8 µM] (inactive); for `CCN(C(C)=O)c1cccc(-c2ccnc3c(C#N)cnn23)c1` it is 7.36% (inactive); for `CC1OC(C)OC(C)O1` (stereo unspecified) it is 3.98% (inactive).
For the compound `CCCC1CCCCN1` (stereo unspecified), the “activity change, negative = inhibition” value is 13.7% (inactive).
Take `COc1ccc(C(=O)c2c(C)n(CCN3CCOCC3)c3ccccc23)cc1`: the “activity change, negative = inhibition” value was 31.3% (inactive).
The same measure, in the same setting: the same measure for `Clc1ccc(CCC(Cn2ccnc2)Sc2c(Cl)cccc2Cl)cc1` (stereo unspecified): 16.8% (inactive).
The same measure, in the same setting: the same measure for `CC(C)(C)NCC(O)c1cc(Cl)c(N)c(Cl)c1` (stereo unspecified): 13.4% (inactive); for `CCC(COC(=O)c1cc(OC)c(OC)c(OC)c1)(c1ccccc1)N(C)C` (stereo unspecified): 13.2% (inactive).
The same measure, in the same setting: the figure for `CC(C)(C)CC(C)(C)c1ccc(O)cc1` is -17.6% (inactive).
Consider `O=C(O)c1ccc2[nH]cc(CCCCN3CC=C(c4ccccc4)CC3)c2c1`, for which the “activity change, negative = inhibition” value is -1.83% (inactive).
As to `CC(=O)Nc1cc([As](=O)(O)O)ccc1O`, the “activity change, negative = inhibition” value was -1% (inactive).
On the same count and under the same terms, the same measure for `CC(C)NCC(O)c1ccccc1Cl` (stereo unspecified): 8.03% (inactive); for `CN(C)CCc1ccc(O)cc1`: -8.79% (inactive).
Still for that read-out and setting: the same measure for `CCCC(C)(COC(N)=O)COC(=O)NC(C)C` (stereo unspecified): 9.35% (inactive); for `C=C1CC[C@@]2(O)[C@H]3Cc4ccc(O)c5c4[C@@]2(CCN3CC2CC2)[C@H]1O5`: 11.8% (inactive).
On to `c1ccc2c(c1)Nc1ccccc1S2`, for which the result was inactive.
For `Cc1ccc(-c2nc3ccc(C)cn3c2CC(=O)N(C)C)cc1`, the “activity change, negative = inhibition” value is 10.3% (inactive).
Still for that read-out and setting: the figure for `CCC(=O)C(CC(C)N(C)C)(c1ccccc1)c1ccccc1` (stereo unspecified) is 21.4% [at 116 µM] (inactive).
For the compound `CC1NCCOC1c1ccccc1` (stereo unspecified), the “activity change, negative = inhibition” value is 14.4% (inactive).
The same measure, in the same setting: the same measure for `C[C@]12CC[C@H]3[C@@H](CCC4=CC(=O)CC[C@@H]43)[C@@H]1CC[C@@H]2OC(=O)CCc1ccccc1`: 3.63% (inactive).
Same read-out and setting: the figure for `O=C1CC[C@@]2(O)[C@H]3Cc4ccc(O)c5c4[C@@]2(CCN3CC2CC2)[C@H]1O5` is 4.02% (inactive); for `CCC(C(N)=O)N1CCCC1=O` (stereo unspecified) it is 11.4% (inactive).

Tested on in a further experiment: not listed separately
The experiment is described as follows: Primary qHTS for inhibitors of SARS-S pseudo-typed particle cell entry (AID 1479145). Further: nearly all actives have a fitted effect of over 45% in size. Further: potency means the concentration at half of the fitted maximal effect. On activity change, negative = inhibition: on the % scale 0 is the no-effect control and ±100 the full control effect. The settings on record: SARS-S pseudotyped particle cell entry, luciferase reporter; series mostly up to 57.1 µM; activity change, negative = inhibition: at the top concentration; outcome: at the top concentration.
Turning to `COc1cc2c(c(OC)c1OC)-c1ccc(OC)c(=O)cc1[C@@H](NC(C)=O)CC2`, the “activity change, negative = inhibition” value is -3.78% (inactive).
In the case of `CN1CCN(C(=O)O[C@H]2c3nccnc3C(=O)N2c2ccc(Cl)cn2)CC1`, the call was inactive.
With `CC1(C)NC(=O)N(c2ccc([N+](=O)[O-])c(C(F)(F)F)c2)C1=O`, the Potency is 35.5 µM (active).
Regarding `CC(C)OC(=O)C(C)(C)Oc1ccc(C(=O)c2ccc(Cl)cc2)cc1`, the “activity change, negative = inhibition” value was 1.98% (inactive).
In the case of `COc1cc2ncnc(Nc3ccc(F)c(Cl)c3)c2cc1OCCCN1CCOCC1`, the Potency is 12.6 µM (active).
The same measure, in the same setting: the figure for `O=C1C(=O)c2ccccc2C(O)=C1C1CCC(c2ccc(Cl)cc2)CC1` (stereo unspecified) is 0.891 µM (active).
On to `CC(C)(C)NCC(O)c1cc(Cl)c(N)c(Cl)c1` (stereo unspecified), for which the “activity change, negative = inhibition” value was -2.94% (inactive).
Still for that read-out and setting: the figure for `CC(C)(C)CC(C)(C)c1ccc(O)cc1` is -23.2% (inactive); for `CC(C)Nc1cccnc1N1CCN(C(=O)c2cc3cc(NS(C)(=O)=O)ccc3[nH]2)CC1` it is -9.62% (inactive).
Regarding `Cc1nc(-c2ccc(OCC(C)C)c(C#N)c2)sc1C(=O)O`, the compound was classed as inactive.
As for `CN1C[C@H]2c3ccccc3Oc3ccc(Cl)cc3[C@@H]2C1`, the “activity change, negative = inhibition” value was -12.4% (inactive).
Consider `CC(=O)Nc1cc([As](=O)(O)O)ccc1O`, for which the result was inactive.
Still for that read-out and setting: the entry for `CC(C)NCC(O)c1ccccc1Cl` (stereo unspecified) is “inactive”.
In the case of `Cc1nc(Nc2ncc(C(=O)Nc3c(C)cccc3Cl)s2)cc(N2CCN(CCO)CC2)n1`, the “activity change, negative = inhibition” value was -72.7% (inactive).
On the same count and under the same terms, the same measure for `CC[C@]1(O)C[C@H]2CN(CCc3c([nH]c4ccccc34)[C@@](C(=O)OC)(c3cc4c(cc3OC)N(C=O)[C@H]3[C@@](O)(C(=O)OC)[C@H](OC(C)=O)[C@]5(CC)C=CCN6CC[C@]43[C@@H]65)C2)C1`: -25.1% (inactive).
Turning to `CC(=O)[C@]1(O)Cc2c(O)c3c(c(O)c2[C@@H](O[C@H]2C[C@H](N)[C@H](O)[C@H](C)O2)C1)C(=O)c1ccccc1C3=O`, the Potency was 8.91 µM (active).
`O=C1c2c(O)ccc(O)c2C(=O)c2c(NCCNCCO)ccc(NCCNCCO)c21`: the “activity change, negative = inhibition” value was -98.2% (inactive).
On to `C[C@]12CC[C@H]3[C@@H](CCC4=CC(=O)CC[C@@H]43)[C@@H]1CC[C@@H]2OC(=O)CCc1ccccc1`, for which the outcome was inactive.
In the case of `O=C1CC[C@@]2(O)[C@H]3Cc4ccc(O)c5c4[C@@]2(CCN3CC2CC2)[C@H]1O5`, the “activity change, negative = inhibition” value is -10.7% (inactive).
Turning to `CCCSc1ccc2nc(NC(=O)OC)[nH]c2c1`, the call was inactive.
The same measure, in the same setting: the entry for `CCC(C(N)=O)N1CCCC1=O` (stereo unspecified) is “inactive”; for `CC(C)Oc1ccc2c(=O)c(-c3ccccc3)coc2c1` it is “inactive”.

Tested on in the next experiment: not listed separately
The experiment is described as follows: Primary qHTS for Huh7 cytotoxicity: counterscreen for inhibitors of MERS-S pseudotyped particle cell entry (AID 1479147). Further: potency means the concentration at half of the fitted maximal effect. On activity change, negative = cytotoxicity: on the % scale 0 is the no-effect control and ±100 the full control effect. The settings on record: cell viability read-out; series mostly up to 57.1 µM; activity change, negative = cytotoxicity: at the top concentration; outcome: at the top concentration.
With `COc1cc2c(c(OC)c1OC)-c1ccc(OC)c(=O)cc1[C@@H](NC(C)=O)CC2`, the “activity change, negative = cytotoxicity” value is -16.5% (inactive).
On to `CN1CCN(C(=O)O[C@H]2c3nccnc3C(=O)N2c2ccc(Cl)cn2)CC1`, for which the outcome was inactive.
Same read-out and setting: the same measure for `CC1(C)NC(=O)N(c2ccc([N+](=O)[O-])c(C(F)(F)F)c2)C1=O`: “inactive”.
For the compound `CCCC1CCCCN1` (stereo unspecified), the “activity change, negative = cytotoxicity” value is 3.15% (inactive).
As for `O=C1C(=O)c2ccccc2C(O)=C1C1CCC(c2ccc(Cl)cc2)CC1` (stereo unspecified), the outcome was inactive.
For the compound `Clc1ccc(CCC(Cn2ccnc2)Sc2c(Cl)cccc2Cl)cc1` (stereo unspecified), the “activity change, negative = cytotoxicity” value was -26.2% (inactive).
On the same count and under the same terms, the figure for `CC(C)(C)NCC(O)c1cc(Cl)c(N)c(Cl)c1` (stereo unspecified) is -8.58% (inactive); for `CCC(COC(=O)c1cc(OC)c(OC)c(OC)c1)(c1ccccc1)N(C)C` (stereo unspecified) it is 0.394% (inactive); for `CC(C)(C)CC(C)(C)c1ccc(O)cc1` it is -14% (inactive).
As to `CC(C)Nc1cccnc1N1CCN(C(=O)c2cc3cc(NS(C)(=O)=O)ccc3[nH]2)CC1`, the outcome was inactive.
For `Cc1nc(-c2ccc(OCC(C)C)c(C#N)c2)sc1C(=O)O`, the “activity change, negative = cytotoxicity” value is -20.8% (inactive).
On to `CC(=O)Nc1cc([As](=O)(O)O)ccc1O`, for which the result was inactive.
Still for that read-out and setting: the entry for `CC(C)NCC(O)c1ccccc1Cl` (stereo unspecified) is “inactive”.
Regarding `Cc1nc(Nc2ncc(C(=O)Nc3c(C)cccc3Cl)s2)cc(N2CCN(CCO)CC2)n1`, the “activity change, negative = cytotoxicity” value was -7.57% (inactive).
For the compound `C=C1CC[C@@]2(O)[C@H]3Cc4ccc(O)c5c4[C@@]2(CCN3CC2CC2)[C@H]1O5`, the outcome was inactive.
Still for that read-out and setting: the same measure for `c1ccc2c(c1)Nc1ccccc1S2`: “inactive”.
On to `CC[C@]1(O)C[C@H]2CN(CCc3c([nH]c4ccccc34)[C@@](C(=O)OC)(c3cc4c(cc3OC)N(C=O)[C@H]3[C@@](O)(C(=O)OC)[C@H](OC(C)=O)[C@]5(CC)C=CCN6CC[C@]43[C@@H]65)C2)C1`, for which the “activity change, negative = cytotoxicity” value was -19.3% (inactive).
Turning to `CC(=O)[C@]1(O)Cc2c(O)c3c(c(O)c2[C@@H](O[C@H]2C[C@H](N)[C@H](O)[C@H](C)O2)C1)C(=O)c1ccccc1C3=O`, the Potency was 7.08 µM (active).
Still for that read-out and setting: the figure for `O=C1c2c(O)ccc(O)c2C(=O)c2c(NCCNCCO)ccc(NCCNCCO)c21` is 25.1 µM (active).
Take `C[C@]12CC[C@H]3[C@@H](CCC4=CC(=O)CC[C@@H]43)[C@@H]1CC[C@@H]2OC(=O)CCc1ccccc1`: the result was inactive.
With `O=C1CC[C@@]2(O)[C@H]3Cc4ccc(O)c5c4[C@@]2(CCN3CC2CC2)[C@H]1O5`, the result was inactive.
In the case of `CCCSc1ccc2nc(NC(=O)OC)[nH]c2c1`, the “activity change, negative = cytotoxicity” value was -24.6% (inactive).
Same read-out and setting: the same measure for `CCC(C(N)=O)N1CCCC1=O` (stereo unspecified): 3.69% (inactive).
